Parameters in all cases: scale not given: direction of the effect not stated beside the values
The target in assay [1] is Protein translocase subunit SecA (Escherichia coli (strain K12)) (UniProt P10408). Description: Assay to Identify E. coli SecA ATPase Inhibitors. In kind it is functional. The conditions noted are these: 30 µM.
The target in assay [2] is T1, Ubiquitin-activating enzyme e1, putative (Leishmania donovani (strain BPK282A1)) (UniProt E9BSI1).
T1 sequence (whole entry): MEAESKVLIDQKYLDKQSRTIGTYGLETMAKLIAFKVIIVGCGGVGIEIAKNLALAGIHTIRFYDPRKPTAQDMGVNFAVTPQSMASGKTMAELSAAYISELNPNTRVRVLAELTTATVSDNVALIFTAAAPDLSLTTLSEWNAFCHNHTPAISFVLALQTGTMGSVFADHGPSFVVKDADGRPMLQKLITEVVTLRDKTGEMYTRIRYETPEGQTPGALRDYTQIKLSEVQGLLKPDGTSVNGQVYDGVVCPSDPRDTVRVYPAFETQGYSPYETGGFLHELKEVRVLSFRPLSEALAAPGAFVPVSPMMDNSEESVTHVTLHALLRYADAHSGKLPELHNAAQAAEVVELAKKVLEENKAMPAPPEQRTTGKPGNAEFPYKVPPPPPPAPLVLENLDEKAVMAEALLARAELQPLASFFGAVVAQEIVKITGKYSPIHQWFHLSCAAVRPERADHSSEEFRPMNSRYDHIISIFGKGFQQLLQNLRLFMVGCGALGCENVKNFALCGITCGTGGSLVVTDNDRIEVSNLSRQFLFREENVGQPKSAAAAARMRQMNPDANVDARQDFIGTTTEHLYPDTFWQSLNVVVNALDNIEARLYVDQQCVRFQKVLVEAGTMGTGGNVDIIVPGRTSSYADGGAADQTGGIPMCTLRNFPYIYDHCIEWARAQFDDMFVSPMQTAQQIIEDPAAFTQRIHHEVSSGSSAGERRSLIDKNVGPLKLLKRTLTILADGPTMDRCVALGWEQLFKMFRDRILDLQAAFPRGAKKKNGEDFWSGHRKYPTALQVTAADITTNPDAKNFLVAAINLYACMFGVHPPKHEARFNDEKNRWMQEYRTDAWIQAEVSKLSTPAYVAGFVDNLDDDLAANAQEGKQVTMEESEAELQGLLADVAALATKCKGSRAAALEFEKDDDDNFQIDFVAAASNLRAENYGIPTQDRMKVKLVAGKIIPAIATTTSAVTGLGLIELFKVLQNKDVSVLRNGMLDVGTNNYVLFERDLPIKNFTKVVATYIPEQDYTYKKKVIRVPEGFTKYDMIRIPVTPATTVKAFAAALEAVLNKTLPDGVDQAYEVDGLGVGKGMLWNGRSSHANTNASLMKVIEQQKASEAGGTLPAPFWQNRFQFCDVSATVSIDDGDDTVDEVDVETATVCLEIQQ
Description: Leishmania donovani Ubiquitin Activating Enzyme (LdE1). The assay is classed as functional. The conditions noted are these: 30 µM.

Assay [3] concerns the target AMP-activated protein kinase, AMPK (Homo sapiens) (UniProt P54646+O43741+P54619+Q9UGJ0+Q9Y478+Q13131+Q9UGI9). Description: AMP-dependent Kinase enzyme assay. An in vitro enzyme assay that detects ADP turnover that is directly proportional to AMPK activity. This uses naive AMPK that is activated during the assay with MK-8722. The assay is classed as functional. The note with it: 30 µM.

For assay [4], the target named is Sialic acid-binding Ig-like lectin 9 (Homo sapiens) (UniProt Q9Y336). Description: Hs-Siglec9 ALPHAscreen SOP 20170721. The note with it: 10 µM. (In general: Alpha assays give light when donor and acceptor beads are brought close together.)
Sequence of Sialic acid-binding Ig-like lectin 9 (Homo sapiens) (Q9Y336 whole entry): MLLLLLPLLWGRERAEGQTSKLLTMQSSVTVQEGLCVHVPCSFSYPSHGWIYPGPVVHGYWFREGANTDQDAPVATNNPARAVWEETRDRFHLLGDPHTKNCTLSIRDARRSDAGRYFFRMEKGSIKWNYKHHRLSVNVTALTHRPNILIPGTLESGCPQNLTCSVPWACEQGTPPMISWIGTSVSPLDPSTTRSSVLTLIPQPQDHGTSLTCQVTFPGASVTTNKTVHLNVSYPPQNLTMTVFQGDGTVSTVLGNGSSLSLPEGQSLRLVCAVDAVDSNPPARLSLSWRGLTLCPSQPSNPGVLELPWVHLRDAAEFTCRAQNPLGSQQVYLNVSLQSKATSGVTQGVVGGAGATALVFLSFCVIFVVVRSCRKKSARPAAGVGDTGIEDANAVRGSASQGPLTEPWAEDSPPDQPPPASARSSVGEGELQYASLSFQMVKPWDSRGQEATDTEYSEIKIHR
The next assay deals with Trypanosoma cruzi. Description: Trypanosoma cruzi phosphomannomutase and mannose-1-phosphate guanylyltransferase assay. The assay is classed as functional. The conditions noted are these: 10 µM.
The target in assay [5] is T2, Arginase-2, mitochondrial (Homo sapiens) (UniProt P78540).
T2 sequence (whole entry): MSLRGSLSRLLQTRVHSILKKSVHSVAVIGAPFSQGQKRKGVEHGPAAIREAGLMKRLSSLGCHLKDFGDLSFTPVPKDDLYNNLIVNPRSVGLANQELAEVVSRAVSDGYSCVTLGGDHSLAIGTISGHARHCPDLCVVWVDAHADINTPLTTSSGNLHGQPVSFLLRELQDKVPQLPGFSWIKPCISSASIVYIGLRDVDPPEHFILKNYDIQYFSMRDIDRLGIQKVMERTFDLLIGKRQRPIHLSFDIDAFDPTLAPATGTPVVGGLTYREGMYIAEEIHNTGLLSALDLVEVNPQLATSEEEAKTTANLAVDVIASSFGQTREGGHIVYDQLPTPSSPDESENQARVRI
Description: in vitro enzyme assay to detect the production of urea directly proportional to the activity of Arginase II. Also: in the data most compounds retested in dose-response had high values. The assay is classed as functional. The note with it: 33.3 µM.

Assay [6] has as its target T3, Proteasome subunit beta (Trypanosoma cruzi) (UniProt O96673).
T3 sequence (whole entry): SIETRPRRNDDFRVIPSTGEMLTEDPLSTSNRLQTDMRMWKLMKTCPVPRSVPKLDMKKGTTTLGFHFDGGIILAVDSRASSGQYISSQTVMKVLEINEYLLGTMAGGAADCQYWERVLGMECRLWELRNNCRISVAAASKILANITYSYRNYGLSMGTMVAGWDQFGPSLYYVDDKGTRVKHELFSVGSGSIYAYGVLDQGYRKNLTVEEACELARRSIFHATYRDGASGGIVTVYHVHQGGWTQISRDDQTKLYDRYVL
Kind of assay: Trypanosoma cruzi proteasome chymotrypsin-like activity (TcProtChymo) assay. Also: in the data most compounds retested in dose-response had high values. In kind it is functional. The conditions noted are these: 9.37 µM.

The species named for another assay is Homo sapiens. Kind of assay: To identify inhibition of the IFN signalling (Jak-Stat) pathway via expression of an eGFP reporter gene under the control of an IFN-stimulated response element (ISRE) containing MxA promoter. The conditions noted are these: 30 µM. The assay is classed as functional. On the technique in general: In a reporter assay the amount or activity of a reporter protein is the signal.

Assay [7] deals with T4, Tyrosyl-tRNA synthetase, putative (Trypanosoma cruzi (strain CL Brener)) (UniProt Q4DSP6).
T4 sequence (whole entry): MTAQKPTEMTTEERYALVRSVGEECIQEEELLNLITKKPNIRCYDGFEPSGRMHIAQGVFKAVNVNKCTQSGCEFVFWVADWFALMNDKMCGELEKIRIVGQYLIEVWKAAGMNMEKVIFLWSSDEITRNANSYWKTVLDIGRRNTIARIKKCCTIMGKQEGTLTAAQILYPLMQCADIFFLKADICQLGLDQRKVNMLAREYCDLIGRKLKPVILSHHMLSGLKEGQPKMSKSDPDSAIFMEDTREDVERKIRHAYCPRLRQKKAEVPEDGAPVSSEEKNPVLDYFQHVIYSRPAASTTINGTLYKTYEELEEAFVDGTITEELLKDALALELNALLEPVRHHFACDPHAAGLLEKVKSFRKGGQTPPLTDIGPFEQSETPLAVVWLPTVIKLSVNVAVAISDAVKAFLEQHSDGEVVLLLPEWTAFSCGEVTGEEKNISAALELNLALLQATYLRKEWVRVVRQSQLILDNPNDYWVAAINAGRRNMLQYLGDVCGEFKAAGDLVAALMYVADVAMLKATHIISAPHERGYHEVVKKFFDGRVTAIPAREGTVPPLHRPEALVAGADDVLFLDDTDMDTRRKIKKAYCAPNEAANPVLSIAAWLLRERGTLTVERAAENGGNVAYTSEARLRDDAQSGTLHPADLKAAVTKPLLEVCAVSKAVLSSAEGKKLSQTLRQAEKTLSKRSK
Kind of assay: Trypanosoma cruzi tyrosyl tRNA synthetase (TcYRS) _High Tyrosine SOP. Also: in the data most compounds retested in dose-response had high values. The note with it: 30 µM. The assay is classed as functional.

Assay [8] deals with T4, Tyrosyl-tRNA synthetase, putative (Trypanosoma cruzi (strain CL Brener)). Kind of assay: Trypanosoma cruzi tyrosyl tRNA synthetase (TcYRS) SOP. In kind it is functional. The note with it: 30 µM.
For assay [9], the target named is Chromo domain-containing protein 1 (Saccharomyces cerevisiae (strain ATCC 204508 / S288c) (Baker's yeast)) (UniProt P32657). Description: ScCHD-1 Enzyme Inhibition Assay. Also: in the data most compounds retested in dose-response had high values. In kind it is functional. The note with it: 30 µM.
Sequence of Chromo domain-containing protein 1 (Saccharomyces cerevisiae (strain ATCC 204508 / S288c) (Baker's yeast)) (P32657 whole entry, the tested form may be a part): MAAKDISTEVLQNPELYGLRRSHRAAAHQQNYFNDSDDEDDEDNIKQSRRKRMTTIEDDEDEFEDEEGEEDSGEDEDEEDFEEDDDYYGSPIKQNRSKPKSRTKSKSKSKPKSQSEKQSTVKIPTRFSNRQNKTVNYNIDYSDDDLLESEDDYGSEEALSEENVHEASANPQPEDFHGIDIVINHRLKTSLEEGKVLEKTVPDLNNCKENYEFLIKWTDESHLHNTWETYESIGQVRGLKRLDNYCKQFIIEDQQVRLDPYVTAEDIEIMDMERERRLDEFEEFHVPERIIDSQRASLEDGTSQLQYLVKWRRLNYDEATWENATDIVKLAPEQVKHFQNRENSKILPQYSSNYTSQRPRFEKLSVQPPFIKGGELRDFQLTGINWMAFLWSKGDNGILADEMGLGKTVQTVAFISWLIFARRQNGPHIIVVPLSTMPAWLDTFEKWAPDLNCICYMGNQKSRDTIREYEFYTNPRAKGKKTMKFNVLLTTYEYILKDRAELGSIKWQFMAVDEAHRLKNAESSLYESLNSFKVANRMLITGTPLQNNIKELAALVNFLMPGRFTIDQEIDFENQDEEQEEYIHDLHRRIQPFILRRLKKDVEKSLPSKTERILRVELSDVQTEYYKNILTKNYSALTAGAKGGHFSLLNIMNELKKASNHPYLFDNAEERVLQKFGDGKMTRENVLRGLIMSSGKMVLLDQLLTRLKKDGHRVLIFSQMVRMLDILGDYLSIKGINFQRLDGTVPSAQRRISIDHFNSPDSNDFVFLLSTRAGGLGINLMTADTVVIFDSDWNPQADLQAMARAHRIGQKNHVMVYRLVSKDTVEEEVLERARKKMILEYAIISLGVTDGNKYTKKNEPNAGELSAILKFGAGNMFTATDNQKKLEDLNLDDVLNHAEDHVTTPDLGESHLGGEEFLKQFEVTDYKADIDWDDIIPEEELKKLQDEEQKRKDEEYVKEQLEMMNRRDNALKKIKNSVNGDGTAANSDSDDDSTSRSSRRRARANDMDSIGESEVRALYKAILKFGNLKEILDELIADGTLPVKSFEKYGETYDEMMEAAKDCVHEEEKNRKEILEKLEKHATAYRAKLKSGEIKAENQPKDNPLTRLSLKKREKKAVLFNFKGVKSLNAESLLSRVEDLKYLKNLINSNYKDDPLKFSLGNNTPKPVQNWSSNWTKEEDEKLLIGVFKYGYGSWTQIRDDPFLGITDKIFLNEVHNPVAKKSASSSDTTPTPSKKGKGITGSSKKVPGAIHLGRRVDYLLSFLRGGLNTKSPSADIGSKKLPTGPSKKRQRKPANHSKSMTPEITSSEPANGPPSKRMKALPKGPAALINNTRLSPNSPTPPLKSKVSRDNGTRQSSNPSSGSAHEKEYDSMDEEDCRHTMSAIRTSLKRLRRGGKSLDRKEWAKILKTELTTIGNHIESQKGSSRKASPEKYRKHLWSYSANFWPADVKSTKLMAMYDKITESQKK

Each structure is given as a SMILES string. For some assays here: Measured potencies and affinities stand elsewhere.

Sequence of Protein translocase subunit SecA (Escherichia coli (strain K12)) (P10408 whole entry): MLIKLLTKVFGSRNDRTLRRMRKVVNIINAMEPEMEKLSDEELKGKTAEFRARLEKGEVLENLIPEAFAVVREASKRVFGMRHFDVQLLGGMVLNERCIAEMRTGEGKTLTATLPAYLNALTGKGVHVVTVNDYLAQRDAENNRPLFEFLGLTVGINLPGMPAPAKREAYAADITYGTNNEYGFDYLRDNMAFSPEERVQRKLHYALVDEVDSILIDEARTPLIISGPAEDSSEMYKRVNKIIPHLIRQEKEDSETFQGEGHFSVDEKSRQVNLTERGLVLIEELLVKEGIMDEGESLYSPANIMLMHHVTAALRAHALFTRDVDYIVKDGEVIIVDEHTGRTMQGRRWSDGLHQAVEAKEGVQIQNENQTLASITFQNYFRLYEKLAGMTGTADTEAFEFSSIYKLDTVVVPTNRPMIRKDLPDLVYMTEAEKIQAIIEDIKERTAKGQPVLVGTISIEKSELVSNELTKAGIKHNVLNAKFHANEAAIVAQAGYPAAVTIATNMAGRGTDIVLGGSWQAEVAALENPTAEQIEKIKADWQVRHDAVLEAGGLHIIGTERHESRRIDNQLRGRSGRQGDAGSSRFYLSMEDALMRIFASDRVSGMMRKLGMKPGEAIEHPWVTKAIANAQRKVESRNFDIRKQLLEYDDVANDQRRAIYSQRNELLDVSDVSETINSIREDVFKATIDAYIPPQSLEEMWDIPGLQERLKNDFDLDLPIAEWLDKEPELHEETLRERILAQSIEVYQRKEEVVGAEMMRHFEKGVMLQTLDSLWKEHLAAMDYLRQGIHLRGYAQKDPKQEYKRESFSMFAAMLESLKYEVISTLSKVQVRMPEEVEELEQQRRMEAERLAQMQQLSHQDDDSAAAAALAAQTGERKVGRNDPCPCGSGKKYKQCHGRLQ

On to `CCS(=O)(=O)Nc1ccn(Cc2cccc(Cl)c2)n1`, for which the Percent Effect was -6.93% in [1]; 0% in [2]; 0.628% in assay [3]; 6.52% in assay [4]; 2.85% in the assay with Trypanosoma cruzi; 1.38% in [5]. The Percent Effect in assay [6] came out at 9.48%; in the assay listed under Homo sapiens it was 13.7%; in assay [7], 6.45%; in [8], 13.6%; in assay [9], 120%.
Take `Cc1nc(CN2CCCC(NCCOCC(F)(F)F)C2)no1` (stereo not given): the Percent Effect in [1] was -6.82%; in assay [2], 7.59%; in assay [3], -4.02%; in assay [4], 0.79%; in the assay with Trypanosoma cruzi, 4.44%; in [5], -1.52%. In addition, the Percent Effect in assay [6] was 4.18%; in the assay listed under Homo sapiens it was -2.76%; in assay [7], 4.43%; in assay [8], 8.86%; in [9] it was -5.18%.
On to `Cc1nc(C)n(CC2CCCN2CCCc2ccccc2)n1` (stereo not given), for which the Percent Effect in assay [1] was -1.6%; in assay [2] it was -11%; in assay [3], -0.4%; in [4] it was 3.43%; in the assay on Trypanosoma cruzi, 1.96%; in assay [5] it was 1.82%. Further, the Percent Effect in assay [6] is 7.1%; in the assay listed under Homo sapiens it was -8.87%; in assay [7] it was 8.6%; in assay [8], 5%; in assay [9] it was -1.02%.
Regarding `Cc1nc(CN2C(=O)COC3(CCN(Cc4nccs4)CC3)C2C)cs1` (stereo not given), the Percent Effect was -1.57% in assay [1]; 0% in assay [2]; -5.34% in [3]; 5.68% in assay [4]; 4.56% in the assay with Trypanosoma cruzi; -4.39% in [5]. The Percent Effect was 2.48% in [6]; -3.19% in the assay filed under Homo sapiens; 6.25% in [7]; 13.6% in assay [8]; -5.58% in assay [9].
Turning to `CC(C)Sc1ncccc1C(=O)NCc1ccc(CS(C)(=O)=O)cc1`, the Percent Effect in assay [1] was -4.04%; in assay [2], 13.9%; in assay [3] it was 0.323%; in assay [4], -3.32%; with Trypanosoma cruzi, -1.74%; in [5] it was 4.09%. The Percent Effect was 18% in assay [6]; 18.1% in the assay listed under Homo sapiens; 4.17% in [7]; 5.06% in assay [8]; -15.6% in [9].
Turning to `O=C(C(CNCc1ccsc1)c1ccccc1)N1CCOCC1` (stereo not given), the Percent Effect in assay [1] was -5.96%; in assay [2] it was 5.2%; in assay [3], -2.02%; in [4] it was 3.85%; with Trypanosoma cruzi it was 1.87%; in assay [5], 5.52%. Further, the Percent Effect in [6] is 6.49%; in the assay filed under Homo sapiens, -32.4%; in assay [7], 1.07%; in assay [8] it was 1.24%; in [9], 1.41%.
With `COC(=O)N1CCCC(C(=O)NCc2cc3cccc(OC)c3o2)C1` (stereo not given), the Percent Effect is -4.05% in [1]; 7.59% in [2]; 3.35% in [3]; 19.5% in assay [4]; -2.36% in the assay with Trypanosoma cruzi; 2.28% in assay [5]. Moreover, the Percent Effect in [6] was -2.54%; in the assay filed under Homo sapiens, -18.3%; in assay [7], 3.45%; in assay [8], 8.86%; in [9], -3.44%.
Consider `Cc1cnc2c(S(=O)(=O)NCC3CCN(C4CC4)C3)cccc2c1` (stereo not given), for which the Percent Effect in assay [1] is -4.76%; in [2], -2.63%; in assay [3], -3.93%; in [4] it was -5.34%; with Trypanosoma cruzi, 5.32%; in assay [5] it was -3.6%. For the same molecule, the Percent Effect in [6] is -7.53%; in the assay filed under Homo sapiens, -27.5%; in assay [7], 11.3%; in assay [8] it was 6.17%; in [9], 6.25%.
In the case of `Cc1nccn1C1CCCN(C(=O)c2ccc(N(C)C)nc2)C1` (stereo not given), the Percent Effect was -4.63% in assay [1]; 7.89% in assay [2]; -3.59% in assay [3]; 3.06% in assay [4]; 6.26% in the assay with Trypanosoma cruzi; -1.08% in [5]. Moreover, the Percent Effect in assay [6] is 7.36%; in the assay filed under Homo sapiens it was 7.13%; in assay [7] it was 7.39%; in assay [8], 18.5%; in assay [9], -0.744%.
As to `CC(C)c1nn(C)c(Cl)c1CNC1CCOc2ccccc21` (stereo not given), the Percent Effect in assay [1] is -3.65%; in assay [2], 8.11%; in assay [3] it was -0.168%; in assay [4], 9.16%; in the assay on Trypanosoma cruzi, 2.32%; in assay [5], 0.185%. Also, the Percent Effect was -1.79% in assay [6]; 31.4% in the assay listed under Homo sapiens; 8.91% in assay [7]; 23.2% in assay [8]; -2.97% in assay [9].

The values are drawn from ChEMBL document CHEMBL3988442, “University of Dundee, Small-Polar-MMV Screening Library” (2021).
